NRP1-CendR mod: modulators of CendR peptide binding to NRP-1, primary screen, biochemical, fluorescence polarization, uHTS | inhibition, % at 25 µM | FAM-RPARPAR peptide binding to NRP-1 | 0.85% of 360,000 active | AID 602438, 2012;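 active = inhibition or corrected inhibition above about 18%, plus a signal ratio from 0.5 to 1.5, limit read from the data, passing the limit was not always enough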
TPT1 inh: Candida albicans TPT1 enzyme inhibitors, primary screen, biochemical, fluorescence polarization; tRNA 2'-phosphotransferase TPT1 (Candida albicans SC5314); recombinant caTPT1, FP RNA substrate dephosphorylation; inhibition, % at 5 µM; 0.81% of 300,000 active; AID 1962, 2009;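 active = inhibition above the mean of all tested compounds plus 3 SD, set per screening campaign, cut at about 24% in these data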;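 also: plate controls were DMSO alone for no effect and ferristatin control at 100 nM for full effect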
Rpn11 inh: Rpn11 (PSMD14) deubiquitinase inhibitors, primary screen, biochemical, fluorescence polarization, uHTS; inhibition, % at 20 µM; 26S proteasome non-ATPase regulatory subunit 14 (Homo sapiens), O00487; human 26S proteasome, Ub4-pepOG fluorescence polarization; 20S core pre-blocked with epoxomicin; AID 588493, 2011; 0.59% of 360,000 active;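 active = inhibition at 20 µM, scaled to each plate's controls, above about 33%, limit read from the data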
Fh CTSL1 inh: Fasciola hepatica cathepsin L1 inhibitors, primary screen, counter-screen for PFM18AAP inhibitor project, biochemical, QFRET, fluorogenic peptide substrate; inhibition, % at 5.96 µM; 0.49% of 300,000 active; AID 1906, 2009; recombinant F. hepatica cathepsin L1, Z-Leu-Arg-MCA fluorescence;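 active = inhibition above the mean of all tested compounds plus 3 SD, set per screening campaign, cut at about 17% in these data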;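 also: 0% = plate median of test compound wells and 100% = 1 µM Z-Phe-Ala-diazomethylketone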
HNF4A DNA FP: change in binding of human HNF4A to DNA, primary screen, biochemical, fluorescence polarization, FITC-DNA. Hepatocyte nuclear factor 4-alpha (Homo sapiens), P41235. 1 h. activity change, % at 10 µM. 0.3% of 360,000 active. AID 1224865, 2016; in the data active = activity change above about 30%, passing the limit was not always enough
Target sequence (P41235 whole entry, looked up): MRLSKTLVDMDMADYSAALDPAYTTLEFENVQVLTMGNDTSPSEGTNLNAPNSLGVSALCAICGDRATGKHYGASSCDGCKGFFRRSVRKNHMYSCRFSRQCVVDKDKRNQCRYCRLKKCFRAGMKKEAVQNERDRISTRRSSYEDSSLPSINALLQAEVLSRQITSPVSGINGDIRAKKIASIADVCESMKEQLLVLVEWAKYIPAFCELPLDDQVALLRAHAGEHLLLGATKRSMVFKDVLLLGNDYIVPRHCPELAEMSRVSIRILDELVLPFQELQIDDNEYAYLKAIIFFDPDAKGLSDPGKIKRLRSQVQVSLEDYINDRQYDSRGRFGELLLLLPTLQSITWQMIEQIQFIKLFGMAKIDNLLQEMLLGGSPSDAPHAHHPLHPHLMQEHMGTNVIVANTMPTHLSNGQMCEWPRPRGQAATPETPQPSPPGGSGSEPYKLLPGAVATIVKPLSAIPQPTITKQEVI
PHOSPHO1 inh: PubChem AID 1565; 1.1% of 290,000 active; inhibition, % at 13.3 µM; recombinant PHOSPHO1, absorbance phosphatase assay; in the data active = inhibition above about 60%
* = called active by the depositor; / = no result given. In the library only some 3.3% were active in any assay of this set; here they are far more common.

SMILES | NRP1-CendR mod | TPT1 inh | Rpn11 inh | Fh CTSL1 inh | HNF4A DNA FP | PHOSPHO1 inh
O=C(CSc1nc2ncccc2[nH]1)NCCc1ccccc1 | -4 | -2 | -5 | 3 | -1 | 52
Cc1ccc(Cl)cc1C1=CC(=O)C[C@H](c2ccc(F)cc2)C1 | 27* | / | -6 | / | 1 | /
CCc1ccc2nc3sc(C(=O)O)cc3cc2c1 | -8 | 2 | 1 | 8 | -1 | 45
CCN(CC)C(=O)c1cccc(-c2csc(C(NC(C)=O)c3ccccc3)n2)c1 (centres undefined) | -11 | / | -3 | / | 2 | /
CC1(C)CC(N2CCN(c3ccccc3)CC2)=CC(=[N+]2CCCC2)C1 | 2 | 1 | 1 | 2 | 1 | 86*
O=C(/C=C/c1ccco1)N/C(=C\c1ccccc1)C(=O)NCCc1nc2ccccc2[nH]1 | 40* | -2 | 2 | 5 | 0 | 0
N#CC1=C2SCN(Cc3ccccc3)CN2C(=O)CC1c1ccccc1F (centres undefined) | -17 | 1 | 2 | 3 | 3 | 83*
COc1ccc(NC(=O)c2cccc(NC(=O)C3C4CC5OC(=O)C3C5C4)c2)c(OC)c1 (centres undefined) | -2 | 1 | -2 | -3 | 0 | -28
CCOC(=O)c1sc(N/N=C/c2ccc(N(C)C)cc2)nc1C | 5 | 1 | 7 | 3 | 3 | /
CCOC(=O)c1c(C)[nH]c(C)c1S(=O)(=O)NC(CC)CN1CCOCC1 (centres undefined) | 14 | -2 | -4 | 1 | 3 | 65*
CC(=O)SC(C[N+](=O)[O-])c1cn(C(C)=O)c2ccccc12 (centres undefined) | 5 | 3 | 19 | -16 | 2 | 63*
CC(=O)N1c2ccc(S(=O)(=O)N3CCCC(C(=O)NC4CCCC(C)C4C)C3)cc2CC1C (centres undefined) | 3 | -2 | -2 | 0 | 2 | 48
O=C1C=C(c2cc(F)ccc2F)C[C@@H](c2ccc(Cl)cc2)C1 | 10 | / | -3 | / | 4 | /
CCCNC(=O)c1nc(C)n(-c2ccc([N+](=O)[O-])cc2)n1 | 8 | -1 | 2 | -3 | 1 | -56
CCOc1cc(/C=C2\C(=N)N3N=C(C)SC3=NC2=O)ccc1OCCOc1cccc(OC)c1 | -18 | 9 | 21 | 1 | 0 | -29
CCN(CC)c1ccc(/C=C2\CCC(/C=C(/C#N)C(=O)Nc3ccccc3F)=C2N2CCOCC2)cc1 | -50 | / | 11 | / | 9 | /
COc1ccc(CC(=O)NC(C)(C)CC(C)=O)cc1OC | -9 | 6 | -4 | -4 | -5 | 42
COc1ncnc2c1ncn2CCCN1CCN(Cc2cccc3ccccc23)CC1 | -3 | / | -1 | / | 1 | /
COC(=O)c1ccc(OCC(=O)NC2CCCCCC2)cc1 | 20 | 1 | -1 | 3 | -1 | 63*
O=[N+]([O-])c1ccc(-n2nnnc2-c2ccccc2)c([N+](=O)[O-])c1 | -3 | -3 | 2 | 20* | -2 | 2
CNC(=S)N1N=C(c2ccccc2)CC1c1ccc(OC)c(OC)c1 (centres undefined) | 10 | 3 | -6 | -4 | 1 | -21
Cc1ccc(CNC(=O)c2ccc(NS(=O)(=O)c3c(C)noc3C)cc2)cc1 | 7 | 3 | 2 | -5 | -1 | 16
Cn1c(=O)[nH]c(=O)c2c1nc(SCCN1CCCCC1)n2CCCc1ccccc1 | 6 | 1 | -7 | -3 | -2 | 88*
Cc1ccc(OCc2nnc(SCC(=O)C(C)(C)C)n2Cc2ccco2)cc1 | -8 | 2 | 0 | -1 | 1 | 61*
O=S(=O)(NCc1ccccc1)c1ccc(S(=O)(=O)N(Cc2ccccn2)Cc2ccco2)cc1 | 38* | 3 | -3 | -5 | -3 | -8
CN(C)c1ccc(/C=C(\NC(=O)c2ccccc2)C(=O)NCc2ccncc2)cc1 | 1 | 9 | 3 | 3 | 4 | 32
O=C1CSC(=S)N1N=Cc1ccccc1O | -18 | / | 23 | / | 6 | /
CCOC(=O)C(NC(C)=O)C(=O)Nc1ccc(C(C)C)cc1 (centres undefined) | 26* | -2 | -2 | 2 | 0 | 22
Cn1c(=O)c2cc(NC(=O)Nc3cccnc3)ccc2n1Cc1cccc(C(F)(F)F)c1 | -7 | / | -4 | / | 2 | /
Oc1ccc(CNc2ccc(F)cc2)c2cccnc12 | -9 | 0 | 9 | -4 | 3 | 95*
